Assay outcomes deposited in PubChem BioAssay by National Center for Advancing Translational Sciences (NCATS).
TDP1 block = blocks human tyrosyl-DNA phosphodiesterase 1. recombinant TDP1, AlphaScreen DNA substrate cleavage. Potency, µM (top dose mostly 130 µM), for the others: at the highest dose activity change, negative = inhibition, usual class: inhibitors. 350,000 compounds, 0.28% hits. AID 485290; note: nearly all actives have a fitted effect of over 40% in size
Target sequence (Q9NUW8 whole entry, looked up): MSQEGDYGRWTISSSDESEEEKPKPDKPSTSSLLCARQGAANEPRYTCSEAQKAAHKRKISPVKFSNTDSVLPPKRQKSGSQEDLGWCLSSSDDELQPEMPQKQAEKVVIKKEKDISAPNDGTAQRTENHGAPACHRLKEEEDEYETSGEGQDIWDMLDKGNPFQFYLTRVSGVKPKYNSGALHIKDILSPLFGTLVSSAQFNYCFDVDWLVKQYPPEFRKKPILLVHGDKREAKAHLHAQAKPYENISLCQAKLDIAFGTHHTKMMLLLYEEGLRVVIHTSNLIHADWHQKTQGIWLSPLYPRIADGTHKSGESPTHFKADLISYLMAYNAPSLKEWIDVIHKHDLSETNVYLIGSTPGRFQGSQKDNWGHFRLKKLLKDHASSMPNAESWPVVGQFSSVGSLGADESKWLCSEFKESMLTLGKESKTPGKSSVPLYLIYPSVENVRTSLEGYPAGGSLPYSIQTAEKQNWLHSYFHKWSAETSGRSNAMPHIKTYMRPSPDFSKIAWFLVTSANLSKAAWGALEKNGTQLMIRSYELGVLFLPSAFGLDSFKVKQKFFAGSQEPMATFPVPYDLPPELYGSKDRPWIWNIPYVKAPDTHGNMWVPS
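Enzyme-compound mixtures sat 15 min at room temperature, followed by a 5 min reaction with 15 nM final substrate and 10 min with AlphaScreen beads. Recombinant human Tdp1 was used at 1 nM final.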
RGS4 inhibitor = inhibitors of human regulator of G protein signaling 4; P49798; Transcreener GDP fluorescence polarization, RGS4-accelerated GTP hydrolysis; Potency, µM (series often up to 114 µM), without a hit: at the highest dose activity change, negative = inhibition, most hits filed as inhibitors; 390,000 compounds, 0.039% hits; note: nearly all actives have a fitted effect of over 75% in size
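MLSMR compounds (23 nl, pin-transferred) preincubated 10 min at room temperature with a 500nM (2x) first reagent, then RGS4 at 900nM (2x) plus Transcreener GDP mix added; fluorescence polarization (620/688 nm) read before and after 90 min at 30 °C.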
GCN5L2 inh = blocks human GCN5L2 histone acetyltransferase; AID 504327; Q92830; Potency, µM (series often up to 58.9 µM), without a hit: top-dose activity change, negative = inhibition, hits mostly inhibitors; 390,000 compounds, 0.21% hits; GCN5L2 HAT assay, ThioGlo1 CoA-SH fluorescence
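Enzyme at 20nM final was mixed with library compounds for 15 min at room temperature. Peptide H3(1-25) at 75uM, acetyl-CoA at 70uM and ThioGlo1 at 50uM were then added. Plates were read immediately and after 20 min (Ex340nm/Em540nm).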
RECQ1 helicase = inhibitors of human RECQ1 DNA helicase. P46063. RECQ1 DNA unwinding, red fluorescence kinetic read. Potency, µM (highest dose often 57.3 µM), for inactives: at the top dose activity, negative = inhibition, actives largely listed as inhibitors. 240,000 compounds, 0.54% hits;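 note: plate controls were vehicle for no effect and no enzyme for full effect; nearly all actives have a fitted effect of over 30% in size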
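RECQ1T1 50 nM; forked duplex (20 bp + 30-nt ss tails) 200 nM, ATP 2 mM final; pH 8.0, 2 mM MgCl2, 2.5 ug/ml poly(dI-dC); 15 min compound preincubation; discontinuous kinetic read over 2 h at RT.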
BLM inh = blocks DNA unwinding by human BLM helicase; P54132; recombinant BLM DNA unwinding, fluorescence dequenching; Potency, µM (top dose mostly 56.1 µM), for the others: at the top dose activity change, negative = inhibition, hits mostly inhibitors; 350,000 compounds, 0.2% hits; AID 2528;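 note: plate controls were vehicle for no effect and no enzyme for full effect; nearly all actives have a fitted effect of over 35% in size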
APEX1 inh = APE1 (human) endonuclease inhibition | AID 2517 | recombinant APE1, TAMRA/BHQ-2 abasic DNA cleavage fluorescence | 350,000 compounds, 0.35% hits | P27695 | Potency, µM (top dose mostly 65.8 µM), inactives show at the highest dose activity change, negative = inhibition, hits mostly inhibitors;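 note: plate controls were vehicle for no effect and reference inhibitor for full effect; nearly all actives have a fitted effect of over 55% in size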
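0.75 nM APE1 + cpd, 15 min RT; start w/ 50 nM TAMRA/BHQ-2 THF-abasic dsDNA; kinetic fluor 525/598 nm ×3 reads @60 s; Δ(read3−read1); normalized to DMSO and NSC13755 control wells.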
The depositor's hits bear a star; i = inactive; ? = inconclusive; . = not tested or not shown; ! = repeats disagree; [ ] = dose if it differs, or a comment. Rows were chosen to be rich in hits. Some 0.87% of all compounds tested hit in one or more screens of this group. Calls come from the whole dose curve; as a rule, active = well fitted curve in the direction sought with a large enough effect; inconclusive = small, poorly fitted or top-dose-only effect, or another doubt; inactive = no such curve, though single readings can be large; an effect the other way counts as inactive or inconclusive. Unless noted, % is set by controls: 0 for no effect and ±100 for the full control effect; potency is the fitted concentration of half-maximal effect.

SMILES	TDP1 block	RGS4 inhibitor	GCN5L2 inh	RECQ1 helicase	BLM inh	APEX1 inh
Cn1cccc1/C=C1\C(=O)NC(=O)N(CCC2=CCCCC2)C1=O	5%	-6%	40%	40µM*	-2%	-7%
C=C1CCC(O)C/C1=C/C=C1\CCC[C@]2(C)[C@@H]([C@H](C)CCCC(C)C)CC[C@@H]12 (stereo partly specified)	11%	.	-13%	-7%	-3%	-3%
CCOc1cccc(N2C(=O)/C(=C/c3ccco3)C(=O)NC2=S)c1	.	?	?	.	28µM*	11µM*
Clc1cncc(N2CCNCC2)n1	-4%	4.2µM*	-9%	-4%	1%	-3%
CN1CCCCC1c1cccnc1 (stereo unspecified)	16%	38µM*	-8%	-1%	.	1%
CC(=O)O[C@H]1C[C@H](O[C@H]2[C@@H](O)C[C@H](O[C@H]3[C@@H](O)C[C@H](O[C@H]4CC[C@@]5(C)[C@H](CC[C@@H]6[C@@H]5C[C@@H](O)[C@]5(C)[C@@H](C7=CC(=O)OC7)CC[C@]65O)C4)O[C@@H]3C)O[C@@H]2C)O[C@H](C)[C@H]1O[C@@H]1O[C@H](CO)[C@@H](O)[C@H](O)[C@H]1O	.	.	.	.	.	3%
C=CCN1CC[C@]23CCCC[C@H]2[C@H]1Cc1ccc(O)cc13	.	.	.	.	.	-6%
C1=NCCc2c1[nH]c1ccccc21	.	2%	.	.	.	.
C/C(CC(=O)Nc1cc(C)ccn1)=N\NC(=O)c1ccncc1	6%	26%	-5%	.	2%	67%
C[C@H](CCC(=O)O)[C@H]1CC[C@H]2[C@@H]3CC[C@@H]4C[C@H](O)CC[C@]4(C)[C@H]3CC[C@]12C	?	14%	25µM*!	-29%	?	?
CCn1nc(/C=C/c2ccccc2)nc2c(=O)n(C)c(=O)nc1-2	-3%	-15%	-2%	-19%	-8%	2%
CC(CCC(=O)O)C1CCC2C3C(=O)C[C@@H]4CC(=O)CC[C@@]4(C)C3CC(=O)[C@]12C (stereo partly specified)	15%	.	6%	5%	7%	.
NC(=O)CI	.	19µM*	10µM*	?	.	0%
O=C1OC2(c3cc(Br)c(O)cc3Oc3c2cc(Br)c(O)[c]3[Hg])c2ccccc21 (stereo unspecified)	.	.	.	.	.	13µM*
C/C(O)=C1\C(=O)[C@@H]2[C@H]3c4c[nH]c5cccc(c45)C[C@H]3C(C)(C)N2C1=O	17%	310%[56.9 µM]	-4%	6%	.	15%
CC(CCC(=O)O)C1CCC2C3CC[C@H]4CC(O)CC[C@@]4(C)C3CC[C@@]12C (stereo partly specified)	-5%[56.1 µM]	.	?	3%	-30%	?
O=C1NC(=S)NC(=O)C1=Cc1ccc2c(c1)CCN2CCCCl	.	?	3%	?	16µM*	18µM*
CCC(=O)CCCCC[C@@H]1NC(=O)[C@H]2CCCCN2C(=O)[C@H]([C@@H](C)CC)NC(=O)[C@H](Cc2cn(OC)c3ccccc23)NC1=O	15%	.	-22%	-18%	-8%	-3%
Cc1ccc(C2N3CCCN23)cc1 (stereo unspecified)	.	16%	-23%	i	-2%	1%
Cl.Cl.Cl.Cl.Cl.Cl.N.N.N.N.NNNNN.NNNNN.O.O.[Ru].[Ru].[Ru]	20%	i	?	13µM*	25µM*	-3%
CC(=O)c1cccc(OCC(=O)N2CCN(CC(=O)Nc3cccc(F)c3)CC2)c1	0%	8%	1%	.	.	2%
COC(=O)c1sccc1NC(=O)c1ccc(C#N)cc1	.	-1%	?	.	-13%	-18%
C=C1C/C(=C/C)C(=O)O[C@@H]2CCN3CC=C(COC(=O)[C@]1(C)O)[C@@H]23	3%	.	.	?	1%	?
ClCBr	15%	.	.	-3%	.	12%
CCOC(=O)Nc1ccc(NCc2ccc(F)cc2)nc1N	17%[56.1 µM]	8.4µM*	-21%	-5%	.	?
SMILES	TDP1 block	RGS4 inhibitor	GCN5L2 inh	RECQ1 helicase	BLM inh	APEX1 inh
C=C/C(=C/C(=O)C[C@H](C)C[C@@H](C)CC[C@H](O)[C@H](C)C(=O)C[C@@H](O)[C@H](C)[C@@H](C)OC(=O)C[C@@H](O)C1=C(C)C(=O)OC1=O)CC	-9%[21 µM]	.	3.2µM*	i[11.5 µM]	-17%[12.4 µM]	-4%[12.4 µM]
O=C1NC(=O)N(CCc2ccc(F)cc2)C(=O)/C1=C/c1ccco1	.	?	28µM*	28µM*	-20%	10µM*
CNC[C@H](O)c1ccc(OC(=O)C(C)(C)C)c(OC(=O)C(C)(C)C)c1	4%[56.1 µM]	.	?	-1%[25.9 µM]	-5%[21.4 µM]	.
CN1CC[C@@]2(C)c3cc(O)ccc3N(C)C12 (stereo partly specified)	-4%[56.1 µM]	21µM*	-5%	-2%	.	?
COc1ccc2c(c1)[nH]c1c(C)nccc12	-1%	13%	?	3%	91%	7.9µM*!
NCCCNCCSP(=O)(O)O	9%[56.1 µM]	-12%[56.9 µM]	3%	-1%	.	-4%
O=C1NC(=S)N(c2ccccc2)C(=O)/C1=C/c1ccco1	.	-109%[56.9 µM]	?	.	22µM*	17µM*
COC(C(=O)C(O)C(C)O)C1Cc2cc3cc(OC4CC(OC5CC(O)C(OC)C(C)O5)C(OC(C)=O)C(C)O4)c(C)c(O)c3c(O)c2C(=O)C1OC1CC(OC2CC(OC3CC(C)(O)C(OC(C)=O)C(C)O3)C(O)C(C)O2)C(O)C(C)O1 (stereo unspecified)	13%	.	-10%	.	?	.
